AmpC detergent = inhibitors of E. coli AmpC beta-lactamase with detergent. P00811. AmpC hydrolysis of nitrocefin, absorbance 480 nm, 0.01% Triton. Potency, µM (highest dose often 114 µM), for inactives: top-dose activity change, negative = inhibition, hits mostly inhibitors. 370,000 tested, 0.041% active;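 also: 0% = no-compound wells and -100% = no-enzyme wells; nearly all actives have a fitted effect of over 25% in size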
Target sequence (P00811 whole entry, looked up): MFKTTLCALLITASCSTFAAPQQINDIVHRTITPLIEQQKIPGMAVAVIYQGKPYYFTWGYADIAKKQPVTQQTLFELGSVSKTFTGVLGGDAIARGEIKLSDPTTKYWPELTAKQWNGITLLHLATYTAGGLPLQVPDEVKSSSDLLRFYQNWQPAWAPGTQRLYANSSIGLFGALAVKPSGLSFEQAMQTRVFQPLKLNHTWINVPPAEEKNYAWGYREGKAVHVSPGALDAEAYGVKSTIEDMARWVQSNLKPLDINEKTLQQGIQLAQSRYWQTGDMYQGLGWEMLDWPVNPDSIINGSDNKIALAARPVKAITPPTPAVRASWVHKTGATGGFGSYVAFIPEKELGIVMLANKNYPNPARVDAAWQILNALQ
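20 mM phosphate pH 7.0 + 0.01% (detergent screen) or 0.0001% Triton X-100; 5.3 nM AmpC reagent; cpd preinc 15 min RT; nitrocefin (800 uM stock) to start; A480 q20 s × 4 min; Activity was normalised to no-enzyme and no-compound control wells.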
AmpC no deterg = AmpC beta-lactamase inhibition without detergent. P00811. AmpC nitrocefin hydrolysis, absorbance 480 nm, 0.0001% Triton. Potency, µM (titrated, usually from 57.1 µM), for inactives: top-dose activity change, negative = inhibition, hits mostly inhibitors. 330,000 tested, 0.52% active. AID 485341;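 also: plate controls were no compound for no effect and no enzyme for full effect; nearly all actives have a fitted effect of over 20% in size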
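AmpC (5.3 nM in the dispensed reagent) in 20 mM phosphate pH 7.0 with 0.01% (detergent screen) or 0.0001% Triton X-100 was preincubated with compounds for 15 min at room temperature. Nitrocefin was then added from an 800 uM solution, and hydrolysis was followed at 480 nm.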
Sm TGR block = inhibitors of Schistosoma mansoni thioredoxin glutathione reductase. 360,000 tested, 3% active. Q962Y6. purified TGR, DTNB reduction, TNB absorbance 405 nm. Potency, µM (series often up to 114 µM), inactives show at the highest dose activity change, negative = inhibition, most hits filed as inhibitors; also: nearly all actives have a fitted effect of over 60% in size
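Kinetic colorimetric format: TGR-catalysed, NADPH-driven DTNB reduction monitored via TNB absorbance. Enzyme dispensed at 20 nM; compound exposure 15 min at room temperature before reaction start.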
RE007 growth inh = less growth of the S. pombe RE007 Vpr strain; S. pombe RE007 Vpr strain, BacTiter-Glo ATP luminescence, 24 h; 360,000 tested, 0.21% active; Potency, µM (top dose mostly 92.2 µM), inactives show at the highest dose activity change, negative = less growth, actives largely listed as inhibitors; active = well fitted falling curve with a large enough effect; inconclusive = small, poorly fitted or top-dose-only effect; inactive = no such curve, though single readings can be large or run the other way; also: nearly all actives have a fitted effect of over 50% in size
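Fission yeast strain RE007, carrying one chromosomally integrated HIV-1 vpr copy, was seeded at OD 0.01 in PMG+AL medium with 23 nL pinned compound. After 24 h at 30 °C and 99% humidity, viability was read by BacTiter-Glo luminescence.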
AMA1 RON2 block = AMA1-RON2 (P. falciparum) interaction inhibition | AlphaScreen AMA1-biotinylated RON2 peptide binding | Potency, µM (highest dose often 58.2 µM), for the others: top-dose activity change, negative = inhibition, usual class: inhibitors | 360,000 tested, 0.2% active | AID 720542;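 also: 0% = vehicle wells and -100% = peptide control; nearly all actives have a fitted effect of over 45% in size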
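AMA1 (3D7) with his tag at 25 nM final met compounds first, then biotinylated RON2 peptide at 25 nM; detection used donor plus acceptor beads, 10 µg/mL apiece, read by AlphaScreen after 30 min at room temperature.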
Starred values were filed as active, the others as inactive; ? = inconclusive; nt = no result shown; [ ] = remark or other dose. Compounds with a hit are over-represented: about 3.2% of the library has one in this group of screens. Unless noted, calls follow the shape of the dose curve; as a rule, active = well fitted curve in the direction sought with a large enough effect; inconclusive = small, poorly fitted or top-dose-only effect, or another doubt; inactive = no such curve, though single readings can be large; an effect the other way counts as inactive or inconclusive. Unless noted, % is scaled to controls: 0 for no effect and ±100 for the full control effect; potency is read from the fitted curve at half-maximal effect.

SMILES | AmpC detergent | AmpC no deterg | Sm TGR block | RE007 growth inh | AMA1 RON2 block
O=C(O)c1ccccc1/C=N/NC(=O)c1cc(-c2ccco2)nc2ccccc12 | 6% | -20% | 3.2µM* | -8% | -9%
CS(=O)(=O)c1ncc(Cl)c(C(=O)N(Cc2ccc(Cl)cc2)Cc2ccco2)n1 | -9% | nt | 1.8µM* | nt | nt
COc1ccccc1NC(=O)c1sc2nc(C)c(C(=O)Nc3ccc(C)cc3C)c(-c3ccc(Br)cc3)c2c1N | 7% | nt | 0% | nt | nt
CCCCNC(=O)C(CC)Sc1nc2ccccc2c(=O)n1CCc1ccc(OC)c(OC)c1 (stereo unspecified) | 6% | nt | -1% | nt | nt
CCn1cnc2cc(NCc3ccc(N(C)C)cc3)ccc21 | -2% | -11% | 8.9µM* | -2% | ?
CCOC(=O)C1CCCN(C(=O)CSCc2ccccc2)C1 (stereo unspecified) | -1% | 8% | 27% | -10% | 14%
O=C1CC(N2CCOCC2)C(=O)N1c1ccccc1Cl (stereo unspecified) | ? | -20% | 50µM* | -25% | 2%
Cc1ccc(S(=O)(=O)CCC(=O)c2ccc(O)cc2O)cc1 | -18% | -32% | 0.45µM* | ? | 1%
Cn1cnc([N+](=O)[O-])c1Cl | -9% | -8% | 4µM* | 1% | -15%
O=c1c(=O)n(-c2cccc(Cl)c2)ccn1Cc1cccc(F)c1 | -7% | nt | -19% | nt | nt
CC(C)CN1CCC(=O)N([C@H](CSc2ccc(Br)cc2)Cc2ccccc2)CC1 | -2% | 64% | 6.3µM* | 5% | -8%
CCCCCc1cc(=O)oc2c(C(CCN3CCCCC3)c3ccc4c(c3)OCO4)c(OC)cc(OC)c12 (stereo unspecified) | 5% | 142% | -1% | 2% | -15%
CCc1ccc(NC(=O)c2ccc(CN3CC(=O)N4CCCCC4C3=O)cc2)cc1 (stereo unspecified) | 2% | nt | -1% | nt | nt
Oc1cccc(/C=N/c2c(-c3ccco3)nc3ccccn23)c1 | 9% | 40% | 35µM* | -19% | -29%
CCc1nn2c(=O)cc(COc3ccc(/C=C(\C#N)C(=O)Nc4ccc(F)cc4)cc3OC)nc2s1 | 6% | nt | 17% | nt | nt
CCCOc1ccccc1N1C(=O)CC(N2CCOCC2)C1=O (stereo unspecified) | 4% | 9% | ? | 6% | -9%
COc1cc(C(O)c2nc(-c3ccc(N(C)C)cc3)cs2)ccc1F (stereo unspecified) | nt | nt | nt | -7% | 20µM*
COc1ccc(/C=N\NC(=O)CNC(=O)C(c2ccccc2)c2ccccc2)cc1[N+](=O)[O-] | -4% | 4µM* | -5% | -5% | -2%
Cn1c(SCc2ccc(Br)cc2)nc2c([nH]c3ccccc32)c1=O | -10% | nt | 3% | nt | nt
O=C(CCc1nnc(Cc2c[nH]c3ccccc23)o1)NC(C1CC1)C1CC1 | -3% | 8% | ? | 96% | 0%
CN(C)c1oc(-c2ccc(COc3ccccc3)o2)nc1C#N | 5% | nt | 1% | nt | nt
C=CCNc1nc(C(=O)OCC(=O)c2ccc(C)c([N+](=O)[O-])c2)cs1 | 2% | 20µM* | -22% | -16% | 33%
Cc1ccccc1-c1nc(CS(=O)(=O)CC(=O)N(C)C2CCCCC2)c(C)o1 | ? | 77% | 8.9µM* | 15% | -6%
CCOc1cc(-c2cc(-c3ccc(C)o3)nc(N)c2C#N)ccc1O | -2% | -45% | -24% | 4% | 10%
CC1(C)CC(=O)C2=C(C1)c1c(ccc3ccccc13)NC2c1ccco1 (stereo unspecified) | -9% | -21% | 45µM* | -1% | -11%
SMILES | AmpC detergent | AmpC no deterg | Sm TGR block | RE007 growth inh | AMA1 RON2 block
COc1ccc(-c2cc(=NCCCCCC(=O)O)c3cc(C)ccc3o2)cc1 | 7% | 18% | 21% | -8% | 2%
COc1ccc(-c2[nH]c3c(c2-c2c(-n4cccc4)n(C)c(=O)[nH]c2=O)c(=O)[nH]c(=O)n3C)cc1F | 13% | nt | 0% | nt | nt
COc1cc(OC)c(N(C)C(=O)c2sc3nc4n(c(=O)c3c2C)CCCCC4)cc1Cl | 23% | nt | -19% | nt | nt
COc1ccc(CCC(=O)NCCc2csc(-c3cccc(F)c3)n2)cc1 | 0% | nt | -4% | nt | nt
CC(C)NC(=O)C1CCN(c2nc3ccccc3nc2C(F)(F)F)CC1 | -10% | nt | 1% | nt | nt
Cc1ccccc1NC(=O)Cc1nc(COC(=O)c2ccc(S(C)(=O)=O)c([N+](=O)[O-])c2)cs1 | 8% | -27% | 2.8µM* | 9% | 15%
CCc1cccc(OCC(=O)Nc2ccc(S(=O)(=O)Nc3cc(C)nc(C)n3)cc2)c1 | 4% | nt | -12% | nt | nt
CC(=O)OCC1=C(C(=O)O)N2C(=O)C(NC(=O)CCn3nc(C)c(Cl)c3C)C2SC1 (stereo unspecified) | 3% | -12% | 28µM* | -3% | 2%
Cc1ccc(S(=O)(=O)NCC(=O)OCC(=O)NCCc2ccccc2)cc1 | -11% | -8% | -1% | 1% | -1%
CC1CCc2c(sc3nnn(Cc4ccccc4Cl)c(=O)c23)C1 (stereo unspecified) | 22% | nt | 3% | nt | nt
O=C(NCc1ccco1)/C(=C\c1ccco1)NC(=O)c1ccco1 | -2% | -15% | 8.9µM* | -13% | 0%
Cc1cccc(N(C)c2nc3ccc(C(=O)c4ccccc4)cc3n3c(C)nnc23)c1 | -9% | nt | -4% | nt | nt
CCOC(=O)c1c(C)oc2nc(C)nc(N3CCN(c4ccc(C(C)=O)cc4)CC3)c12 | 21% | nt | 4% | nt | nt
CCCOc1ccc(C(O)(CCN2CCCCC2)c2ccccc2OC)cc1 (stereo unspecified) | 2% | 5% | ? | -7% | 31%
COc1ccccc1C(=O)N(Cc1ccco1)C1CCS(=O)(=O)C1 (stereo unspecified) | -5% | -21% | 35µM* | 2% | 5%
Cc1nnc(SCC2=C(C(=O)O)N3C(=O)C(NC(=O)Cn4nc(C(F)F)c(Cl)c4C)C3SC2)s1 (stereo unspecified) | -10% | 94% | 13µM* | 0% | 32%
COc1ccc(-c2cc(OC)c3c(C)oc(C)c3c(=O)c2)cc1OC | -3% | 144% | 50µM* | -9% | -13%
CC(C)(C)c1ccc(OCc2ccc(C(=O)N/N=C/c3ccc(O)c(O)c3)cc2)cc1 | -1% | 14µM* | -1% | 1% | 12%
CCOC(=O)c1ccc(Nc2c(-c3ccc(O)c(OC)c3)nc3nc[nH]n23)cc1 | 6% | nt | 32µM* | nt | nt
Cc1ccc(Nc2c(-c3ccco3)nc3nc(C)cc(C)n23)cc1 | 3% | -16% | 32µM* | -11% | -1%
O=C(NCc1ccco1)c1scc2c1OCCO2 | 1% | 273% | 35µM* | -2% | -9%
CCOc1ccc(N(CC(=O)Nc2cccc(OC)c2)S(=O)(=O)c2c(C)noc2C)cc1 | ? | 18µM* | 7% | 6% | -4%
CC(=O)c1ccc(NC(=O)CCc2c(C)nc3c(c2C)c(=O)n(C)c(=O)n3C)cc1 | 0% | nt | 0% | nt | nt
O=C(Cc1ccc(F)cc1)NCCc1csc(-c2ccc(C(F)(F)F)cc2)n1 | 6% | nt | -5% | nt | nt
O=C1c2ccccc2-c2onc3c(NCCO)cc(NC4CCCCC4)c1c23 | 0% | nt | -7% | nt | nt

Compound activity from PubChem BioAssay.
